IL2 activator = activators of IL-2; AID 652025; IL-2 activation reporter assay, cell-based qHTS; stimulated with anti-CD3/CD4/CD28 beads; in transgenic mouse T cells; activation, % (series mostly up to about 46 µM); 360,000 tested, 0.065% active; in the data active means activation above about 50%; inconclusive means mostly about 30% to 49%; further: 0% is about no effect
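First, unstimulated transgenic mouse T cells were exposed to compound for 60 min. Next, anti-CD3/anti-CD4-coated beads with anti-CD28 were added. Finally, after 18 h at 37 degrees C, EGFP and DsRed were imaged.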
TrxR1 inh = blocks rat thioredoxin reductase 1; recombinant rTrxR1, NADPH fluorescence consumption, selenite substrate; 390,000 tested, 1% active; O89049; AID 588453; Potency, µM (highest dose often 114 µM), without a hit: top-dose activity change, negative = inhibition, most hits filed as inhibitors; further: potency means the concentration at half of the fitted maximal effect; on the % scale 0 is the no-effect control and ±100 the full control effect; nearly all actives have a fitted effect of over 65% in size
Target sequence (O89049 whole entry, looked up): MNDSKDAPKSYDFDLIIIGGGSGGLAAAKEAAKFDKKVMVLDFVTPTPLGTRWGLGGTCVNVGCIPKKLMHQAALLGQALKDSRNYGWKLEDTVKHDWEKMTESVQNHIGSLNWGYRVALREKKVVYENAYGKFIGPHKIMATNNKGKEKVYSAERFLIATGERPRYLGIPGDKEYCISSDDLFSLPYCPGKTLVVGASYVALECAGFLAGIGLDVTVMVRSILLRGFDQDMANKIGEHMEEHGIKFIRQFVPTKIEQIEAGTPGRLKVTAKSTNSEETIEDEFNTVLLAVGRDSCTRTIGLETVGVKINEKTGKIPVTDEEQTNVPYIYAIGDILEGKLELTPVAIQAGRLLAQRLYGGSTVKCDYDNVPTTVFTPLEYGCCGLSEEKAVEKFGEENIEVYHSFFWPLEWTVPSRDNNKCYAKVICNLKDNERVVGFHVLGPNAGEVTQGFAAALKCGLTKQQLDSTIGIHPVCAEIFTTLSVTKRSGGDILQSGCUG
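Rat TrxR1 (90 nM in the dispensed reagent) was pre-reduced with 400 uM NADPH for 5 min at room temperature, then incubated with compound for 15 min. After 400 uM selenite was added, NADPH fluorescence (Ex 340/Em 450 nm) was followed for 8 min.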
IDH1 R132H inh = inhibitors of human mutant IDH1 R132H | O75874 | IDH1-R132H enzyme, NADPH consumption, diaphorase/resazurin fluorescence | Potency, µM (top dose mostly 76.6 µM), for the others: at the top dose activity change, negative = inhibition, usual class: inhibitors | 390,000 tested, 0.093% active | AID 602179; further: potency means the concentration at half of the fitted maximal effect; on the % scale 0 is the no-effect control and ±100 the full control effect; nearly all actives have a fitted effect of over 65% in size
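IDH1-R132H (0.5 ug/mL dispensed) in pH 7.5 Tris buffer was preincubated 30 min with compound, then given a substrate mix of 0.016 mM NADPH and 2 mM alpha-KG for 80 min at room temperature; remaining NADPH was read by diaphorase/resazurin fluorescence.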
Giardia kill = Giardia lamblia killing | Giardia lamblia trophozoite viability | activity change, % at 7.66 µM, hits read low | 340,000 tested, 0.15% active; in the data active means activity change below about -80%; inconclusive means between about -30% and that limit;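 further: parasites exposed to compound for two days anaerobically before the ATP read; on the % scale 0 is the no-effect control and ±100 the full control effect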
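Media and compound were dispensed first, then trophozoites at 100 cells/well; plates sat 48 hrs at 37 deg C without oxygen before ATP luminescence reagent was added and read after 15-30 min at room temperature.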
BRCA1 expr up = BRCA1 expression activation; MCF7-BRCA1-FFLuc reporter, luminescence, 48 h; response scale: scaled: vehicle 0%, 10 µM genistein 100%; Potency, µM (series often up to 46.1 µM), without a hit: top-dose activation, actives largely listed as activators; 380,000 tested, 1.1% active; AID 624202; further: potency means the concentration at half of the fitted maximal effect; nearly all actives have a fitted effect of over 80% in size
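Quantitative HTS in MCF7 cells stably reporting BRCA1 expression via firefly luciferase. Compound treatment lasts 48 h at 37 °C in phenol-red free MEM. Activation is expressed relative to genistein at 10 microM and DMSO.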
TrxR1 substrate = is turned over as a substrate by rat TrxR1; O89049; purified TrxR1 substrate turnover, NADPH consumption readout; Potency, µM (doses to about 114 µM), for inactives: top-dose activity change, negative = substrate turnover; 390,000 tested, 0.01% active; AID 588456; further: potency means the concentration at half of the fitted maximal effect; on the % scale 0 is the no-effect control and ±100 the full control effect; nearly all actives have a fitted effect of over 50% in size
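Rat TrxR1, dispensed at 90 nM, was prereduced with 400 uM NADPH (final) for 5 min at ~22 deg C, then incubated with compound 15 min before 400 uM selenite. A first-read NADPH fluorescence drop versus no-compound background flagged substrates.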
* marks the source's active call; other numbers are inactive results; u = inconclusive; x = not tested or not shown; [ ] = remark or other dose. An excerpt weighted towards active compounds, which were near 2.2% of everything screened. Unless noted, the call rests on the fitted dose curve; in most records, active means well fitted curve in the direction sought with a large enough effect; inconclusive means small, poorly fitted or top-dose-only effect, or another doubt; inactive means no such curve, though single readings can be large; an effect the other way counts as inactive or inconclusive.

SMILES	IL2 activator	TrxR1 inh	IDH1 R132H inh	Giardia kill	BRCA1 expr up	TrxR1 substrate
COc1ccccc1NC(=O)Cc1csc(NC(=S)Nc2ccc(C)cc2)n1	-2.7	8.91µM*	-5.6%	-9.2	-64.0%	3.8%[57.1 µM]
O=C(/C=C/c1ccco1)NC(=S)Nc1ccc(N2CCCC2)cc1	-3.8	50.1µM*	3.4%	-2.7	-69.0%	-17.9%
CCOc1cc2c(C#N)c(N3CCCC3)nc(N)c2c(N)n1	-0.3	41.8%[57.1 µM]	-11.8%	23.1	0.0%	30.1%[57.1 µM]
CCOc1ccc(-c2ccc(SCC(=O)NCC3CCCO3)nn2)cc1 (stereo not given)	0.0	7.1%[57.1 µM]	-1.5%	-26.2	3.98µM*	5.1%[57.1 µM]
O=[N+]([O-])c1ccc(/C=N/NC(=S)Nc2ccccc2)o1	-0.5	17.8µM*	7.6%	u	-19.7%	-14.2%
CCCn1c(NCc2ccco2)nc2ccccc21	-0.2	0.7%	-2.3%	1.2	34.9%	3.8%
Cn1c(SCc2ccccc2)nnc1-c1ccc2c(c1)OCO2	-0.5	-11.8%[57.1 µM]	2.3%	1.4	6.31µM*	4.9%[57.1 µM]
CCOc1ccc(C(C)=O)cc1N1C(=O)C2C3C=CC(C3)C2C1=O (stereo not given)	-1.8	-5.5%	-1.3%	8.8	-2.3%	9.0%[57.1 µM]
COc1ccc(-n2nc3c(N4CCCC(C(=O)NCc5ccc(C)cc5)C4)nnc(C)c3c2C)cc1 (stereo not given)	x	7.2%[57.1 µM]	-0.3%	x	x	1.9%[57.1 µM]
Cc1cc(C(=O)NCCC2=CCCCC2)ccc1[N+](=O)[O-]	-0.8	17.2%[57.1 µM]	4.1%	0.1	5.01µM*	-5.4%
Cc1ccc(CN2C(=O)c3ccccc3C2C(=O)NC2CCCCCC2)cc1 (stereo not given)	x	11.2%	3.2%	x	x	-0.5%
COc1ccccc1C1C([N+](=O)[O-])=CC([N+](=O)[O-])=CN1C (stereo not given)	0.9	u	8.3%	-82.7*	-9.8%	-7.5%
CCOc1ccc(OCC)c(NC(=O)CN(C)S(=O)(=O)c2ccc3[nH]c(=O)oc3c2)c1	x	16.9%[57.1 µM]	6.8%	x	x	2.4%[57.1 µM]
COc1ccc(CC(=O)Nc2ccc(C(N)=O)cc2)cc1	0.5	28.5%	-4.9%	-12.2	-4.7%	-2.0%
Cc1ccc(N2C(=O)C3C4C=CC(CNC(=S)N5CCN(c6ccccn6)CC5)(O4)C3C2=O)cc1 (stereo not given)	-1.0	11.2µM*	-2.1%	18.8	-2.8%	4.8%
O=C(O)c1ccc(N2C(=O)c3[nH]nc(-c4ccccc4)c3C2c2ccccc2)cc1 (stereo not given)	-0.5	21.4%	-8.6%	6.8	12.6%	7.6%
CCOc1ccc(NC(=O)c2ccc(NC(=O)COC(=O)Cc3ccc(OC)cc3)cc2)cc1	1.8	9.1%[57.1 µM]	-11.0%	-7.6	4.47µM*	-0.1%[57.1 µM]
COc1ccc(OC)c(/C=C/c2cc3ccccc3c[n+]2C)c1	x	-5.3%	x	x	-29.6%	-8.9%
O=C(Cc1cccs1)NCc1cccc(Cl)c1	-1.9	-0.2%	0.0%	15.5	12.6µM*	-8.1%
Cc1cc(C=O)cc(C)c1[N+](=O)[O-]	x	-6.1%	x	x	x	3.4%
O=c1c(-c2ccc(O)cc2)coc2cc(OC3OC(CO)C(O)C(O)C3O)ccc12 (stereo not given)	-0.5	22.5%	1.1%	3.9	6.31µM*	4.7%
O=[N+]([O-])c1ccc(/C=N/Nc2nc(-c3ccccc3)c3cc(Br)ccc3n2)o1	-0.9	-5.0%	-1.5%	-91.4*	-28.5%	-4.4%
CNc1cccc(-c2ccc(C(C)=O)s2)n1	0.6	x	x	x	6.31µM*	x
COc1ccc2c(c1OC)C(=O)OC2Nc1nc(-c2ccc([N+](=O)[O-])cc2)cs1 (stereo not given)	-0.7	-22.2%	0.0%	-13.0	12.6µM*	3.6%
Cc1ccc(-n2nnc(-c3cccnc3)n2)cc1	-0.1	14.9%[57.1 µM]	-4.3%	2.2	u	7.8%[57.1 µM]
SMILES	IL2 activator	TrxR1 inh	IDH1 R132H inh	Giardia kill	BRCA1 expr up	TrxR1 substrate
CC12CCC(C(=O)Nc3ncc([N+](=O)[O-])s3)(OC1=O)C2(C)C (stereo not given)	-1.9	16.3%[57.1 µM]	6.1%	-85.9*	-50.2%	1.6%[57.1 µM]
CCc1nnc(NC(=O)c2ccccc2NC(=O)C2CCN(C(=O)c3ccco3)CC2)s1	x	-7.7%	x	8.5	-15.6%	4.9%
O=C(N/N=C/C1=C(N2CCOCC2)C(=C\c2ccccc2)/CC1)Nc1ccccc1	0.2	-17.2%	11.1%	14.1	-34.6%	-6.4%
O=C(Nc1ccc2nc(-c3ccc(Br)o3)[nH]c2c1)c1ccco1	-2.3	-53.9%	13.6%	-4.5	6.31µM*	5.5%[57.1 µM]
Cc1ccc(NC(=S)c2ccncc2)cc1	2.0	10.4%	5.4%	8.6	5.5%	-1.7%
CC1(OC(=O)C2CCCC2)C(=O)C=C2C=C(c3ccsc3)N(Cc3ccco3)C=C2C1=O (stereo not given)	0.2	31.6µM*	17.1%	4.4	-21.7%	-2.5%
CC(C)(C)C(=O)CSc1nc2ccsc2c(=O)n1Cc1ccccc1Cl	x	26.6%[57.1 µM]	-15.4%	x	x	4.9%[57.1 µM]
CCc1ccc(NC(=O)Cn2c(=O)n(CCCCC(=O)NCc3ccccc3Cl)c(=O)c3ccccc32)cc1	x	24.8%	5.2%	x	14.0%	4.3%
c1ccc2[nH]c(-c3cscn3)nc2c1	0.1	10.5%	-5.7%	-20.0	11.2µM*	-3.8%
Cn1c(SCC(=O)c2ccccc2)nnc1-c1ccncc1	-1.8	15.2%[57.1 µM]	-2.1%	2.4	22.2%	-1.4%[57.1 µM]
CCCCN(CCC#N)c1ccc(/C=C/c2ccnc3ccccc23)cc1	x	15.3%	x	x	x	-1.6%
Cc1csc(NC(=O)c2ccc3c(c2)OCO3)n1	0.8	10.2%	3.5%	-5.2	u	-1.7%
Cc1ccnc(NC(c2cc(C)ccc2O)c2ccc3cccnc3c2O)c1 (stereo not given)	x	5.01µM*	x	x	x	3.0%
Cc1ccc(C(=O)O/N=C(\N)c2cccc([N+](=O)[O-])c2)cc1	5.0	10.8%	17.7%	-15.3	3.16µM*	3.3%
CN(C)c1c(Cl)cc(/C=C/c2ccnc3ccccc23)cc1Br	x	-7.1%	x	x	x	3.1%
CC(C)(C)C(=O)NCC12C=CC(O1)C1C(=O)N(c3ccccc3)C(=O)C12 (stereo not given)	-2.9	17.8µM*	-2.2%	3.6	1.7%	1.2%
O=C(Nc1nc2c(F)cc(F)cc2s1)c1ccco1	-2.8	7.7%[57.1 µM]	-0.9%	u	u	-0.7%[57.1 µM]
COc1ccc(Cc2nc(-c3ccccc3)no2)cc1	0.4	22.8%	3.9%	12.9	11.2µM*	3.9%
CCCOc1ccc(C2C(C(=O)c3ccc(C)o3)=C(O)C(=O)N2CCN2CCOCC2)cc1OC (stereo not given)	-0.8	50.1µM*	4.3%	0.1	-0.6%	-6.1%
O=C(c1ccoc1)N1CCC2(CC1)Oc1ccc(F)cc1C(=O)C21CC(c2ccc(Cl)cc2)=NO1 (stereo not given)	0.2	70.8µM*	7.7%	-9.9	-23.2%	-9.9%
O=C(Sc1ccc(Cl)cc1)c1ccccn1	-0.9	1.12µM*	0.1%	-4.2	25.8%	-3.5%
CN(C)c1ccc(/C=C/c2ncnc3ccccc23)cc1	x	-11.2%	x	x	49.7%	-10.5%
O=[N+]([O-])c1ccc(-c2cn3c(n2)SCC3)cc1	-0.4	-1.0%	-0.9%	18.1	8.91µM*	-4.8%
